PrP 5UTR inh – inhibition of PrP 5' UTR reporter expression; 340,000 tested, 0.35% active; cell-based PrP 5' UTR mRNA reporter, plate reader; inhibition, % (no concentration beside the values); in the data active = inhibition above about 52%; also: 0 = median of the neutral control wells
PfHsp40 yeast – restores yeast growth despite PfHsp40 toxicity; S. cerevisiae expressing PfHsp40, growth rescue, ATP luminescence; 340,000 tested, 0.68% active; growth rescue, % at 12.5 µM; in the data active = growth rescue above about 28%, passing the limit was not always enough;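 also: yeast W303a lacking pdr1 and pdr3 grown in galactose medium; growth measured after three days at 30 °C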
SSB-PriA inh – K. pneumoniae PriA-SSBct interaction inhibition; inhibition, % at 33 µM; AlphaScreen SSBct-PriA binding, biotinylated peptide; 430,000 tested, 0.6% active; in the data active = inhibition mostly above about 37%, no sharp cut-off; inactive = mostly below about 20%;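 also: plate controls were negative control peptide for no effect and reference peptide for full effect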
PrPC TRFRET – cell surface PrPC inhibition, primary TR-FRET screen; P04156; AID 720596; 370,000 tested, 0.43% active; inhibition, % at 13.8 µM; TR-FRET read-out; in the data active = inhibition above about 24%; also: 0% = median of the test wells and 100% = reference compound wells
MazF activator – activators of E. coli MazEF toxin-antitoxin RNase. FAM/BHQ RNA-DNA oligo cleavage fluorescence, 5 h. activation, % at 20 µM. 350,000 tested, 0.32% active; in the data active = activation above about 50%
Target sequence (P0AE70 whole entry, looked up): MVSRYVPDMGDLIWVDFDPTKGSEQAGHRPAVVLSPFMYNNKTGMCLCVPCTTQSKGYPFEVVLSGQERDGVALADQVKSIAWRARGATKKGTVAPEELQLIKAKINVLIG
Numbers without * were called inactive; ? = inconclusive; / = no result given; + = active, no number; ! = repeats disagree. An excerpt weighted towards active compounds, which were near 1.8% of everything screened.

SMILES	PrP 5UTR inh	PfHsp40 yeast	SSB-PriA inh	PrPC TRFRET	MazF activator
CCN(CC)Cc1cc(Nc2c3ccccc3nc3c4ccccc4n(C)c23)cc(CN(CC)CC)c1O	-18.8	1.7	50.8*	-4.8	20.8
O=C(NCc1ccccc1)C(=O)Nc1nc(-c2ccccc2)cs1	-21.1	-1.2	-8.4	-6.1	9.4
Cc1ccc(S(=O)(=O)NCC2CCC(C(=O)NCc3ccc4c(c3)OCO4)CC2)cc1 (stereo not given)	5.1	-0.3	-0.6	2.5	-1.7
Cc1ccccc1CN1C(=O)CN(S(C)(=O)=O)CC1(C)C(=O)Nc1c(C)cccc1C (stereo not given)	/	/	/	-6.7	/
Fc1ccc(-c2nc(-c3cccs3)[nH]c2-c2ccc(F)cc2)cc1	-76.8	128.6*	16.0	7.7	8.3
COc1ccc(S(=O)(=O)CCC(=O)Nc2ccc3sccc3c2)cc1	/	/	0.0	/	/
Cc1sc2c(c1C)C(O)=C(C(=O)Nc1ccccc1)S(=O)(=O)N2C	-7.1	153.2*	-5.9	-0.5	-15.9
CC/C(=N\Nc1ccc([N+](=O)[O-])cc1)c1ccccc1	-6.2	429.9*	/	/	-1.3
CCO[C@H]1OC(C(N)=O)=C[C@@H](c2ccc(Br)cc2)[C@@H]1CCCO	12.4	0.4	11.1	-6.7	2.1
CCOC(=O)CSc1nc2cc(C)ccc2cc1C#N	-121.8	1.3	-11.3	-3.1	628.2*
COCc1cc(CN2CCCC2)c(O)c2ncccc12	3.8	?	99.3	1.7	1.9
CC(CNC(=O)COc1ccccc1)OC(=O)Nc1ccc(Cl)c(Cl)c1 (stereo not given)	-1.1	199.7*	-3.8	-4.3	-4.8
Cc1ccc(S(=O)(=O)NCCC(=O)Nc2ccc(Cl)c(Cl)c2)cc1	-4.0	-1.1	-5.1	9.4	-0.5
CCc1ccnc(C(=O)Nc2nnc(CC)s2)c1	/	/	102.5*	/	/
CCn1c(-c2cc(-c3ccc(C)cc3)nc3ccccc23)n[nH]c1=S	-1.5	38.5*	11.6	7.1	2.9
CN(CCOc1ccc(Cl)c(Cl)c1)Cc1ccccc1	-21.0	36.1*	-54.9	1.8	-8.1
COCCCn1c(=O)c2sccc2n(Cc2ccccc2)c1=O	-12.8	-0.7	-3.7	-0.3	-2.7
CCn1nc(C(=O)OCc2cccc(S(=O)(=O)N(C)C)c2)c2ccccc2c1=O	-18.1	1.9	-13.2	5.7	-3.5
C/C(CC(=O)Nc1ccccn1)=N\NC(=O)c1ccccc1O	-31.2	234.2*	/	5.7	-0.8
CCc1ccc(NC2=NCC(=O)N2Cc2ccc3c(c2)OCO3)cc1	8.8	-0.3	-20.9	10.5	-3.2
CCCc1cc(-n2nnc3ccccc32)n2c(nc3ccccc32)c1C#N	/	/	1.0	/	/
COc1ccccc1-c1nnc2sc(-c3ccc(N(C)C)cc3)nn12	20.6	0.3	-15.0	8.7	1.2
NNc1nccc(Nc2ccccc2C(=O)O)n1	-15.0	-1.0	59.5*	-4.0	-2.8
COC(=O)c1cc(C(=O)OC)n(Cc2ccc(C)cc2)c1C	-4.8	0.1	-34.7	7.7	2.7
COc1cccc(C(CNC(=O)C2CCCCC2)N2CCOCC2)c1 (stereo not given)	/	/	3.0	/	/
SMILES	PrP 5UTR inh	PfHsp40 yeast	SSB-PriA inh	PrPC TRFRET	MazF activator
COc1ccc(Cc2c(-c3ccc(F)cc3)nc3cc(C)c(Br)c(C)n23)c(C)c1	/	/	/	7.8	/
O=S(=O)(/C=C/c1ccccc1)NC1CCCCCCC1	-12.4	69.6*	-31.9	1.9	-5.0
CCOc1cc([N+](=O)[O-])cc(/C=N/NC(=O)c2c(-c3ccccc3)noc2C)c1O	-13.6	260.7*	/	/	1.5
Cc1ccc(S(=O)(=O)Nc2c(S(=O)(=O)c3ccc(C)cc3)c3nc4ccccc4nc3n2CCc2ccccc2)cc1	/	/	40.0	/	/
COc1ccc(NCc2nc3ccccc3n2CCOc2ccccc2)cc1	-25.4	1.0	14.8	14.2	9.2
C=CC(C)N1C(=O)S/C(=C\c2ccc(N3CCOCC3)cc2C)C1=O (stereo not given)	-41.6	-0.1	-36.1	-5.4	43.2
O=C(O)CCl	/	/	/	-3.8	/
COc1ccc(C(=O)On2c(-c3ccc(Br)cc3)nc3ccccc3c2=O)cc1	-16.2	375.0*	-6.3	-5.3	-6.4
O=c1[nH]c(-c2ccccn2)nc(C(F)(F)F)c1Br	-46.2	133.2*	82.9*	24.1	1.1
Cc1cc(C(=O)NCc2cc(-c3cccs3)n(C3CCCC3)n2)no1	/	/	-6.0	/	/
CC(C)(C)OC(=O)n1cccc1/C=C1\c2ccccc2C(=O)N1c1ccccc1	-21.2	-0.6	-0.9	/	1.1
CN(C)C(CNc1ccc(C(F)(F)F)cc1[N+](=O)[O-])c1ccccc1 (stereo not given)	-30.5	1.2	48.8*	-4.7	-13.9
CCOC(=O)c1ccc(NC(=O)CC2Sc3ncnn3C2=O)cc1 (stereo not given)	-20.2	41.5*	5.2	-2.5	1.5
Cc1cc2cc(CNC(=O)Cc3ccccc3)ccc2n1C	/	/	25.9	/	/
O=C(Cc1csc(Nc2cccc(Cl)c2)n1)NCCc1c[nH]c2ccccc12	/	/	36.0*	/	/
CC(NC(=O)CC(NCc1ccccc1)C(=O)O)c1ccccc1 (stereo not given)	/	/	-2.0	/	/
O=C(Nc1ccc2nn(-c3ccccc3)nc2c1)c1cccnc1	-47.8	114.6*	0.5	-2.0	-1.3
CCOC(=O)/C=c1\sc(=C(C#N)C(N)=O)n(-c2ccccc2)c1=O	/	/	0.5	/	/
COc1ccccc1N1CCN(/N=C/C=C/c2ccccc2[N+](=O)[O-])CC1	-19.8	0.2	+	0.7	4.5
Nc1ccc(CC(N)c2csc(Nc3ncccn3)n2)cc1 (stereo not given)	/	/	/	20.9	/
COc1ccc(NC(=S)Nc2ccc(N)c([N+](=O)[O-])c2)cc1	-17.7	-1.2	38.9*	-29.5	5.9
N#Cc1nc(-c2ccco2)oc1N1CCN(c2cccc(Cl)c2)CC1	-2.6	1.4	49.9*	-1.5	-4.0
CN(C)S(=O)(=O)c1cccc(NC(=S)NN=Cc2cc(Br)ccc2O)c1	/	/	46.6*	/	/
COc1cc(OC)nc(Nc2nc(C(N)c3ccccc3Cl)cs2)n1 (stereo not given)	/	/	/	0.0	/
COc1ccc(S(=O)(=O)NC2CC3CCC2C3)cc1 (stereo not given)	-12.3	95.0*	-5.0	2.2	4.5
SMILES	PrP 5UTR inh	PfHsp40 yeast	SSB-PriA inh	PrPC TRFRET	MazF activator
O=C(CSCc1cnn(-c2ccccc2)c1-n1cccc1)NCc1cccs1	-14.2	2.0	-9.5	0.4	-1.5
CC(=O)Cc1nsc(Nc2ccc(C)cc2)n1	-4.3	1.4	-8.6	2.3	-6.6
FC(F)(F)c1cccc(N2CCc3cn[nH]c32)c1	-45.1	292.5*	-1.7	9.3	-2.7
CCOC(=O)N1CCN(C(=O)c2cc(C)no2)CC1	-23.5	22.5	98.2*	-6.4	4.8
O=C(Nc1ccc(S(=O)(=O)N2CCCC2)cc1)C1CCN(S(=O)(=O)c2ccc(F)cc2)CC1	-5.7	2.3	4.3	5.1	-1.8
O=C(N=Nc1c(O)[nH]c2ccccc12)c1cc(-c2cccs2)[nH]n1	-23.3	-0.2	-4.4	-8.8	0.2
O=C(Nc1nc(-c2ccccn2)cs1)c1ccc(N2CCOCC2)c([N+](=O)[O-])c1	/	/	91.5*	/	/

From PubChem
